This is a sample that favours compounds with a hit; in the whole collection about 18% have one here.
DT40 TDP1 no CPT – qHTS for Inhibitors of human tyrosyl-DNA phosphodiesterase 1 (TDP1): qHTS in cells in absence of CPT; DT40 Tdp1-/- hTDP1 cells, no CPT, ATP luminescence, 48 h; Potency, µM (doses to about 46.2 µM), inactives show at the top dose activity change, negative = growth inhibition, actives largely listed as inhibitors; AID 686978, 2013; 420,000 compounds, 15% hits; also: potency is read from the fitted curve at half-maximal effect; % is scaled to controls: 0 for no effect and ±100 for the full control effect; nearly all actives have a fitted effect of over 55% in size
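No-CPT arm: Tdp1-/-;hTDP1 DT40 cells (400/well) plus compounds, incubated ≥48 hr at 37 °C. Readout CellTiter-Glo luminescence.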
HepG2 viability – counter-screen for TGF-b inhibitors: cytotoxicity in HepG2 cells | HepG2 CAGA-GFP viability, ATP luminescence, 18 h | Potency, µM (series often up to 46.1 µM), inactives show at the top dose activity change, negative = cytotoxicity, hits mostly cytotoxic | 410,000 compounds, 0.76% hits | AID 588856; also: potency is read from the fitted curve at half-maximal effect
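CellTiter-Glo luminescence gave cytotoxicity after 18 hours at 37 degrees C. The cells were HepG2 CAGA-GFP in 1% FBS DMEM, stimulated with 500 pg/mL TGF-beta after compound addition. %Activity was normalised to no-cell wells (complete cell-killing) and DMSO (no toxicity), and curves were fitted and classified.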
IL1B secr inh – inflammasome signaling inhibition, IL-1 beta readout; THP-1 LPS/ATP IL-1B secretion, AlphaLISA, 16 h; active compounds read low; 360,000 compounds, 4.7% hits; activity change, % at 57.5 µM; in the data active = activity change below about -50%; inconclusive = mostly about -30% to -49%; also: % is scaled to controls: 0 for no effect and ±100 for the full control effect
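Secreted IL-1B measured by AlphaLISA bead assay after 16 h compound exposure of THP-1 cells; compounds (final up to 57.5 uM) added 1 h before LPS (250 ng/mL) and ATP (1.25 mM) stimulation; lower signal means less secretion.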
TDP1 inh – blocks human tyrosyl-DNA phosphodiesterase 1. Q9NUW8. recombinant TDP1, AlphaScreen DNA substrate cleavage. Potency, µM (highest dose often 130 µM), inactives show at the highest dose activity change, negative = inhibition, actives largely listed as inhibitors. 350,000 compounds, 0.28% hits. AID 485290; also: potency is read from the fitted curve at half-maximal effect; % is scaled to controls: 0 for no effect and ±100 for the full control effect; nearly all actives have a fitted effect of over 40% in size
Target sequence (Q9NUW8 whole entry, looked up): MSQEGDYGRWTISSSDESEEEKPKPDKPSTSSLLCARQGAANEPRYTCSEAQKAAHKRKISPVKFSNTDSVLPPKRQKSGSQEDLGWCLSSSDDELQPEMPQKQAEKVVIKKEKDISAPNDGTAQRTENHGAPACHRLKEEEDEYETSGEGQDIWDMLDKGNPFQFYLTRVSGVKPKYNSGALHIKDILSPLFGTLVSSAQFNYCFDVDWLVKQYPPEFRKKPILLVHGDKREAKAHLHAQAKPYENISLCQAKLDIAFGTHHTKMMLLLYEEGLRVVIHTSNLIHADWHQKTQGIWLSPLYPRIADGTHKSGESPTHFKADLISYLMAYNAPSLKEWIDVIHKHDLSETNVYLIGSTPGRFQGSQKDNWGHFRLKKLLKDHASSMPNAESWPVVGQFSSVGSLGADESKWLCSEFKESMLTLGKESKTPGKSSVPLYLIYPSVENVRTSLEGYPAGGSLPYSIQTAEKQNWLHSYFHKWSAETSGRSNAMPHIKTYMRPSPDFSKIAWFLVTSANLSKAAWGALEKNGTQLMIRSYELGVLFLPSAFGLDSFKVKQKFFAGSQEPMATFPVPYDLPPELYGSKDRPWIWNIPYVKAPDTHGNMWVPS
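Here, a 5' biotin and 3' phosphotyrosine-FITC DNA oligonucleotide reports Tdp1 activity: intact substrate bridges AlphaScreen beads, while cleavage leaves a 3' phosphate and drops signal. All incubations at room temperature.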
TGFb inhibitor – TGF-b pathway inhibition | HepG2 CAGA-GFP TGF-b/SMAD3 reporter, GFP fluorescence, 18 h; TGF-beta stimulated, 500 pg/mL final | Potency, µM (top dose mostly 46.1 µM), for inactives: at the top dose activity, negative = inhibition, actives largely listed as inhibitors | 410,000 compounds, 1.2% hits | AID 588855; also: potency is read from the fitted curve at half-maximal effect; % is scaled to controls: 0 for no effect and ±100 for the full control effect; nearly all actives have a fitted effect of over 65% in size
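Inhibition was scored as loss of TGF-beta-induced (500 pg/mL final, 18 hours, 37 degrees C) GFP in HEPG2 cells carrying a CAGA-GFP reporter, in DMEM with 1% FBS. Well GFP was summed per cell; Activity was normalised to unstimulated and stimulated DMSO wells, then concentration-response fitting.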
DT40 TDP1 CPT – growth inhibition of DT40 Tdp1-/-;hTDP1 cells with camptothecin (screen for TDP1 inhibitors); AID 686979; chicken DT40 Tdp1-/-;hTDP1 cells + 20 nM CPT, ATP luminescence, 48 h; Potency, µM (doses to about 46.2 µM), inactives show at the highest dose activity change, negative = growth inhibition, actives largely listed as inhibitors; 420,000 compounds, 12% hits; also: potency is read from the fitted curve at half-maximal effect; % is scaled to controls: 0 for no effect and ±100 for the full control effect; nearly all actives have a fitted effect of over 55% in size
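Cell growth measured by CellTiter-Glo luminescence after a minimum 48 h, 37 C compound exposure with 20 nM CPT in Tdp1-knockout DT40 cells stably expressing hTDP1, seeded 400/well; qHTS titration format.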
* hit, by the source's call; u = inconclusive; x = no result given; [ ] = remark or other dose. Unless noted, calls follow the shape of the dose curve; as a rule, active = well fitted curve in the direction sought with a large enough effect; inconclusive = small, poorly fitted or top-dose-only effect, or another doubt; inactive = no such curve, though single readings can be large; an effect the other way counts as inactive or inconclusive.

SMILES	DT40 TDP1 no CPT	HepG2 viability	IL1B secr inh	TDP1 inh	TGFb inhibitor	DT40 TDP1 CPT
COc1cccc(-c2cnc(C(O)c3ccc(Cl)c(Cl)c3)[nH]2)c1 (configuration not stated)	u	-67%	21	x	u	21µM*
CN(C)c1nc(SCCOC(=O)c2ccccc2)nc(N(C)C)n1	0%	4%	14	u	-20%	-23%
O=C(Nc1ccsc1C(=O)O)c1ccc(Cl)cc1	u	-29%	17	x	-31%	5%
O=C(/C=C/c1ccccc1)C1=C(O)C(=O)N(CCO)C1c1ccc2c(c1)OCO2 (configuration not stated)	18%	3%	-13	-2%	1%	12%
Cc1ccc(Cc2c(-c3ccccc3)nc3c4ccccc4ccn23)cc1	21µM*	x	47	x	x	23µM*
CCOc1cccc(-c2nnc3n2N=C(c2cc(OC)ccc2OC)CS3)c1	8.2µM*	-22%	-25	1%	4%	u
CCc1cc2c(N=Nc3c(O)[nH]c4ccccc34)ncnc2s1	21µM*	0%	12	0%	23%	18µM*
CCOC(=O)CSc1nc2ccccc2c(=O)n1CC1CCCC1	15µM*	3%	-6	x	12%	10µM*
COc1cccc(CC2(CO)CCCN(Cc3cn[nH]c3-c3cc(C)ccc3C)C2)c1 (configuration not stated)	u	-25%	u	3%	-2%	u
O=[N+]([O-])c1ccc(Cl)c(CN2CCCCCC2)c1	-19%	-1%	-12	x	1%	-25%
Cc1ccc2c(c1)C(=O)C(=O)N2Cc1ccc(F)cc1	0.92µM*	-19%	68	6%	u	0.73µM*
CCc1ccc(C(O)c2ncc(-c3cccc(F)c3)[nH]2)cc1 (configuration not stated)	u	-38%	-3	x	-6%	u
COc1ccc2cc3cc(C(=O)NCC4COc5ccccc5O4)oc3nc2c1 (configuration not stated)	16µM*	-20%	-10	3%	-15%	u
CC(C)n1c(N2CCN(C(=O)c3cccs3)CC2)nc2ccccc21	23µM*	-6%	-9	7%	16%	u
CS(=O)(=O)c1ccccc1C(=O)Nc1cccc2ncccc12	0%	0%	-1	-2%	1%	-6%
O=S1(=O)c2cccc3cccc(c23)N1CCBr	9%	4%	-7	-20%	3%	4%
CC(=O)N1CCCc2cc(S(=O)(=O)NCc3ccc(N(C)C)cc3)ccc21	21µM*	-25%	x	2%	u	u
Cc1ccc(C)c(S(=O)(=O)c2nnn3c2nc(Nc2ccc(C)c(C)c2)c2sccc23)c1	-13%	-3%	x	3%	0%	0%
C=CCc1cc(OC)c(O)c(C(=O)NCCO)c1	-22%	x	x	6%	x	0%
CC(=O)N1c2ccc(S(=O)(=O)NCCC(=O)NCCc3ccc(C)cc3)cc2CC1C (configuration not stated)	u	-5%	40	1%	-24%	21µM*
Clc1ccc(N=C2SCC3CCCCN23)cc1 (configuration not stated)	-26%	-17%	-4	-12%	0%	-20%
CSc1ccc(OC2(C)CCN(Cc3ccc(C(C)C)cc3)C2)cc1 (configuration not stated)	18µM*	-37%	28	x	-3%	u
O=C(NCCc1c[nH]c2ccccc12)c1cc([N+](=O)[O-])cc([N+](=O)[O-])c1	-9%	-10%	16	x	-15%	u
Cc1ccc(C(=O)N2CCN(c3cccc(Cl)c3)CC2)cc1-n1c(C)nc2cccnc21	9.2µM*	-43%	x	0%	-23%	10µM*
CCCCOc1cccc(NC(=O)CSc2nccn2C)c1	-19%	-6%	-20	2%	4%	5%
SMILES	DT40 TDP1 no CPT	HepG2 viability	IL1B secr inh	TDP1 inh	TGFb inhibitor	DT40 TDP1 CPT
COc1cc(/C=C2\SC(=S)N(CCC(=O)Nc3ccc(O)cc3)C2=O)cc(OC)c1OC	16µM*	-40%	37	x	-12%	u
Cc1ccc(NNC(=O)c2cc(C(C)(C)C)nn2Cc2ccccc2)cc1	u	1%	u	-1%	-17%	-18%
CC(=O)c1ccc(Nc2cc(C)nc3c(C)cc(C)cc23)cc1	4.6µM*	-95%	-95*	-10%	11µM*	4.6µM*
CN1C(=O)c2ccccc2Sc2ccc(NC(=O)Cc3c(F)cccc3Cl)cc21	7.3µM*	-57%	x	2%	10µM*	13µM*
Cc1nc(Cl)sc1C(=O)Nc1cccc(C(F)(F)F)c1	-23%	0%	-5	x	2%	-2%
CCCCN(CC)C(=O)c1cc2c(=O)n3cccc(C)c3nc2n1C	16µM*	-14%	x	-1%	-19%	u
CC(C)C[C@H]1CN(CCCC[C@@H]2CNC(=O)C(=O)N2CC2CCCCC2)C(=O)C(=O)N1Cc1ccccc1	-7%	x	-5	x	x	-3%
COc1cccc(-c2nc(CS(=O)(=O)CC(=O)NCc3ccc4c(c3)OCO4)c(C)o2)c1	-13%	-17%	-16	11%	-20%	u
O=C1Nc2ccccc2/C1=C/c1ccccc1F	23µM*	-38%	-30	x	-25%	u
Cc1ccc(CNC(=O)[C@H](C)[C@@H]2C[C@@]2(C)[C@@H](NC(=O)OCc2ccccc2)c2ccccc2)o1	x	x	x	14%	x	x
Cc1cccc(/C=C/c2onc(C)c2[N+](=O)[O-])n1	2.6µM*	-166%	-97*	x	0%	2.6µM*
